As usually defined, the AC50 is the midpoint of the concentration-response curve, whichever way the signal moves.

The source made the active and inactive calls. The calls were made as follows: active = hit-call score of the fitted dose curve at least 0.9, where 1 is the maximum; inactive = score below 0.9.

The values that follow come from PubChem BioAssay (EPA / NIEHS).

The nature of this assay: ATG_AP_2_CIS: Attagene CIS-FACTORIAL HepG2 Assay for human Activator Protein 2 (AP-2) (AID 2282932). The note with it: HepG2 AP-2 cis-reporter, Attagene transcription factor profiling; actives raise or lower the signal. The method, then:
ATG_CIS is a cell-based, multiplexed-readout assay that uses HepG2, a human liver cell line, with measurements taken at 24 hours after chemical dosing in a 24-well plate.ATG_AP_2_CIS is one of 52 assay component(s) measured or calculated from the ATG_CIS assay. It is designed to make measurements of mRNA induction, a form of inducible reporter, as detected with fluorescence intensity signals by Reverse transcription polymerase chain reaction (RT-PCR) and Capillary electrophoresis technology.Data from the assay component ATG_AP_2_CIS was analyzed into 1 assay endpoint. This assay endpoint, ATG_AP_2_CIS, was analyzed with bidirectional fitting relative to DMSO as the negative control and baseline of activity. Using a type of inducible reporter, measures of mRNA for gain or loss-of-signal activity can be used to understand the reporter gene at the transcription factor-level as they relate to the gene TFAP2A and TFAP2B and TFAP2D. Furthermore, this assay endpoint can be referred to as a primary readout, because this assay has produced multiple assay endpoints where this one serves a reporter gene function. To generalize the intended target to other relatable targets, this assay endpoint is annotated to the dna binding intended target family, where the subfamily is basic helix-turn-helix leucine zipper.
Human liver HepG2 cells are transiently transfected with multiple reporter transcription units (MRTUs) in 6-well plates using FuGene 6 reagent (Roche; 3 ml FuGene/1 mg DNA). The MRTU constructs are regulated by a cis-regulating element (promoter). […] A major difference between the CIS and TRANS system is that in CIS activities of endogenous TFs are measured, whereas the TRANS assay evaluates changes in activities of exogenous, chimeric NR-Gal4 proteins. […] At the end of 24 hour incubation, total RNA was isolated using TriZol reagent (Invitrogen). The isolated RNA is then reverse-transcribed using oligo(dT) primer and Mo-MLV reverse transcriptase (Invitrogen) with DNAse I (Ambion) treatment for 30 min. The one-tenth of the produced cDNA was amplified by PCR using Taq DNA polymerase (Invitrogen) and two reporter sequence-specific primers. The PCR products were fluorescently labeled by primer extension with 6-arboxyfluorescein (6-FAM) 5'-labeled reporter sequence-specific primer (2 min at 95 C, 20 s at 68 C and 10 min at 72 C) and these products were digested with 5U of HpaI (New England Biolabs) for 2h at 37 C. The fragments were purified using Qiaquick PCR columns (Qiagen), analyzed on an ABI 3130xL genetic analyzer (Applied Biosystems) with peak positions identified by using a set of X-rhodamine (ROX)-labeled MapMarker1000 molecular weight standards (BioVentures). The raw capillary electrophoresis data was processed using Attagraph software (Attagene).
As for `CC(=O)OC1CCCCC1C(C)(C)C` (stereo not given), the molecule was classed as inactive.
As to `CCC(=O)C1CC(C(C)C)CC=C1C` (stereo not given), the result was inactive.
As to `CCCCCCCCCCCC(C)=O`, the half-maximal activity concentration (AC50) was 153 µM (active).
Turning to `CC1(C)CC(O)CC(C)(C)N1[O]`, the result was inactive.
Still for that read-out and setting: the value for `O=C(O)CCC(=O)O` was “inactive”; that for `CCCCOCCOC(=O)COc1ccc(Cl)cc1Cl` was “inactive”; that for `CC(C)(C)NC(=O)[C@H]1CC[C@H]2[C@@H]3CC[C@H]4NC(=O)C=C[C@]4(C)[C@H]3CC[C@]12C` was “inactive”.
As to `Cc1noc(NS(=O)(=O)c2ccc(N)cc2)c1C`, the molecule was classed as inactive.
On to `CC(C)CCCCCOC(=O)CS`, for which the call was inactive.
Turning to `C=C(C)C1CC=C(C)CC1` (stereo not given), the molecule was classed as inactive.
On to `O=C(OCCc1ccccc1)c1ccccc1`, for which the result was inactive.
On to `O=C(O[C@@H]1Cc2c(O)cc(O)cc2O[C@@H]1c1cc(O)c(O)c(O)c1)c1cc(O)c(O)c(O)c1`, for which the result was inactive.
As for `COc1ccc(C(=O)/C(Br)=C\C(=O)O)cc1`, the molecule was called inactive.
Consider `N#Cc1ccc(C(c2ccc(C#N)cc2)n2cncn2)cc1`, for which the outcome was inactive.
On the same count and under the same terms, the value for `O=C(O)/C=C/c1ccccc1` was “inactive”; that for `CC1=CCC2CC1C2(C)C` (stereo not given) was “inactive”; that for `C=C(C)[C@@H]1CC=C(C)CC1` was “inactive”.
Same read-out and setting: as for `CCCCCCCC(=O)OCC(COC(=O)CCCCCCC)OC(=O)CCCCCCC`, the entry is “inactive”; as for `O=C(Cl)c1c(Cl)c(Cl)c(C(=O)Cl)c(Cl)c1Cl`, “inactive”.
On to `O=C1CCCCCCCCCCCN1`, for which the call was inactive.
Consider `CCOC(=O)OC(=O)OCC`, for which the molecule was classed as inactive.
With `Oc1ccc(-c2ccccc2)c(Cl)c1`, the molecule was classed as inactive.
`CCc1cccc(C)c1N(C(=O)CS(=O)(=O)O)C(C)COC` (stereo not given): the molecule was classed as inactive.
Still for that read-out and setting: the value for `CC(C)c1ccc(O)c(C(C)C)c1` was “inactive”; that for `CCc1occc(=O)c1O` was “inactive”; that for `CCCCc1ccc(Cl)cc1` was “inactive”.
Regarding `CCCCOC(=O)C(C)CC` (stereo not given), the molecule was classed as inactive.
For the molecule `O=C(Nc1ccccc1)c1cc(Cl)ccc1O`, the molecule was called inactive.
Turning to `O=C1CCCCC1C1CCCCC1` (stereo not given), the result was inactive.
Still for that read-out and setting: the value for `CCCCCCO` was “inactive”; that for `CCCCCCCCCCCCC` was “inactive”; that for `CCNc1nc(NC(C)(C)C)nc(OC)n1` was “inactive”.
On to `CC/C=C\C/C=C\C/C=C\CCCCCCCC(=O)OC`, for which the AC50 is 100 µM (active).
As to `COc1cc(O)c(C(=O)c2ccccc2)cc1S(=O)(=O)O`, the molecule was called inactive.
The same measure, in the same setting: the value for `CCN(CC)c1cccc(C)c1` was “inactive”.
In the case of `c1ccc2c(c1)[nH]c1ccccc12`, the result was inactive.
For the molecule `NNS(=O)(=O)c1ccc(Oc2ccc(S(=O)(=O)NN)cc2)cc1`, the call was inactive.
Still for that read-out and setting: as for `O=C(O)CC(C(=O)O)S(=O)(=O)O` (stereo not given), the entry is “inactive”; as for `Nc1ccc(C(=O)O)cc1`, “inactive”; as for `CC(C)OC(=O)c1ccccc1`, “inactive”.
